Measured values published in PubChem BioAssay (NCI).
Compounds without any hit were thinned out: in the full panel of roughly 79,000, 15% have a hit. Values without a mark were called inactive. Activity calls are given as the source filed them. Cut-off read from the data, not from the text of the source: active = growth inhibition above about 70%; inactive = the rest.

Experiments:
[1] = NCI Yeast Anticancer Drug Screen. Data for the rad52 strain (AID 147);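 note: 0% = growth of vehicle-treated control cultures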; conditions: S. cerevisiae rad52 mutant growth inhibition, hits give high values
Outline: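 Measured: yeast growth inhibition. System: strain with a defined DNA damage repair alteration. Reference: vehicle-treated control cultures.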

[2] = NCI Yeast Anticancer Drug Screen. Data for the wt1 strain (AID 149);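 note: 0% = growth of vehicle-treated wt1 cultures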; conditions: S. cerevisiae wt1 strain (SPY 50644) growth inhibition, hits give high values
Outline: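 Yeast wt1 strain exposed to compounds; growth inhibition measured relative to vehicle-treated controls.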

[3] = NCI Yeast Anticancer Drug Screen. Data for the rad50EPP+ strain (AID 151);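 note: 0% = growth of vehicle-treated control cultures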; conditions: S. cerevisiae rad50 mutant strain, hits give high values
Outline: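 One strain with a rad50 alteration (rad50EPP+) was compound-treated, its growth then compared to that of vehicle controls.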

[4] = NCI Yeast Anticancer Drug Screen. Data for the mgt1 strain (AID 153); conditions: S. cerevisiae mgt1 mutant growth inhibition, hits give high values
Outline: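 After exposure of the mgt1 yeast mutant to compound, growth was measured and reported as inhibition compared with vehicle controls.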

[5] = NCI Yeast Anticancer Drug Screen. Data for the rad50 strain (AID 155);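 note: 0% = growth of vehicle-only cultures of the same strain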; conditions: S. cerevisiae rad50 strain growth inhibition, hits give high values
Outline: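 Yeast carrying a defined DNA repair defect were exposed to test compounds, and growth was compared with vehicle-treated controls to give percent inhibition.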

[6] = NCI Yeast Anticancer Drug Screen. Data for the mec2-1 strain (AID 157); conditions: S. cerevisiae mec2-1 strain, hits give high values
Outline: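 Test agents were screened against the mec2-1 yeast strain, with defined DNA repair or cell cycle alteration. Growth was scored as inhibition against vehicle-only controls.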

[7] = NCI Yeast Anticancer Drug Screen. Data for the rad14 strain (AID 159);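 note: 0% = growth of vehicle-treated control cultures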; conditions: S. cerevisiae rad14 strain growth inhibition, hits give high values
Outline: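 Yeast cells carrying a defined DNA-repair defect were exposed to compounds, and growth inhibition was calculated relative to vehicle-treated control cultures.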

[8] = NCI Yeast Anticancer Drug Screen. Data for the sgs1 mgt1 strain (AID 161);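 note: 0% = growth of cultures given vehicle only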; conditions: S. cerevisiae sgs1 mgt1 strain, hits give high values
Outline: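 Read-out: growth inhibition vs vehicle controls. Cells: mutant yeast strain deficient in DNA damage repair.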

[9] = NCI Yeast Anticancer Drug Screen. Data for the CLN2oe strain (AID 163);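 note: 0% = growth of vehicle-only control cultures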; conditions: S. cerevisiae CLN2oe strain, hits give high values
Outline: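 Here, growth inhibition in a cell-cycle-altered yeast strain after compound exposure was quantified against vehicle control growth.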

[10] = NCI Yeast Anticancer Drug Screen. Data for the cln2 rad14 strain (AID 165);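 note: 0% = growth equal to vehicle treated cultures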; conditions: S. cerevisiae cln2 rad14 strain, hits give high values
Outline: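 Growth of compound-exposed yeast (cln2 rad14 genotype) measured and expressed as inhibition relative to vehicle.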

[11] = NCI Yeast Anticancer Drug Screen. Data for the bub3 strain (AID 167); conditions: S. cerevisiae bub3 mutant strain, hits give high values
Outline: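 Compounds were applied to a genetically altered yeast strain carrying a cell-cycle control defect. Growth inhibition was scored against vehicle-treated controls.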

[12] = NCI Yeast Anticancer Drug Screen. Data for the wt2 strain (AID 169);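 note: 0% = growth of vehicle-treated yeast cultures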; conditions: S. cerevisiae wt2 strain growth inhibition, hits give high values
Outline: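 Genetically defined yeast strains from a DNA-repair/cell-cycle panel were used. Compound-exposed yeast growth was measured, and the inhibition was calculated relative to vehicle treatment.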

[13] = NCI Yeast Anticancer Drug Screen. Data for the mlh1 strain (AID 171);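 note: 0% = growth of vehicle-treated control cultures of the same strain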; conditions: S. cerevisiae mlh1 strain growth inhibition, hits give high values
Outline: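 Here the genetically defined yeast mutant is grown with each compound, and the extent to which its growth falls below that of vehicle-exposed cells is reported.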

[14] = NCI Yeast Anticancer Drug Screen. Data for the mlh1 rad18 strain (AID 175); conditions: S. cerevisiae mlh1 rad18 strain growth inhibition, hits give high values
Outline: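 In this whole-cell yeast screen, a strain with altered DNA damage repair is challenged with compound, and its growth is measured against matched vehicle-treated controls.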

[15] = NCI Yeast Anticancer Drug Screen. Data for the rad18 strain (AID 177); conditions: S. cerevisiae rad18 mutant growth inhibition, hits give high values
Outline: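 Screen uses a yeast strain with a defined lesion in DNA damage repair; compound effect is read as loss of growth compared to untreated vehicle cultures.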

[16] = NCI Yeast Anticancer Drug Screen. Data for the sgs1 strain (AID 173);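 note: 0% = growth of vehicle-only control cultures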; conditions: S. cerevisiae sgs1 mutant, hits give high values
Outline: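 Relative growth inhibition, referenced to vehicle, was determined in a yeast strain with a defined alteration affecting DNA damage repair or cell cycle control after compound exposure.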

[17] = at 5.0 µM (retest, dose inferred, filed as 0.5)
[18] = at 50.0 µM (retest, dose inferred, filed as 5.0)

## O=c1cccccc1[O-].O=c1cccccc1[O-].O=c1cccccc1[O-].[Eu+3]
[1]; at 1.2 µM
  growth inhibition: 2%
[1]; at 3.7 µM
  growth inhibition: 3%
[1]; at 11.0 µM
  growth inhibition: 32%
[1]; at 33.0 µM
  growth inhibition: 97% (active)
[1]; at 100.0 µM
  growth inhibition: 97% (active)
[2]; at 1.2 µM
  growth inhibition: 6%
[2]; at 3.7 µM
  growth inhibition: 2%
[2]; at 11.0 µM
  growth inhibition: 14%
[2]; at 33.0 µM
  growth inhibition: 97% (active)
[2]; at 100.0 µM
  growth inhibition: 97% (active)
[3]; at 1.2 µM
  growth inhibition: 0%
[3]; at 3.7 µM
  growth inhibition: -1%
[3]; at 11.0 µM
  growth inhibition: 16%
[3]; at 33.0 µM
  growth inhibition: 95% (active)
[3]; at 100.0 µM
  growth inhibition: 96% (active)
[4]; at 1.2 µM
  growth inhibition: 13%
[4]; at 3.7 µM
  growth inhibition: 8%
[4]; at 11.0 µM
  growth inhibition: 14%
[4]; at 33.0 µM
  growth inhibition: 97% (active)
[4]; at 100.0 µM
  growth inhibition: 98% (active)
[5]; at 1.2 µM
  growth inhibition: 6%
[5]; at 3.7 µM
  growth inhibition: -29%
[5]; [17]
  growth inhibition: 38%
[5]; at 11.0 µM
  growth inhibition: 71% (active)
[5]; at 33.0 µM
  growth inhibition: 97% (active)
[5]; [18]
  growth inhibition: 38%
[5]; at 50.0 µM
  growth inhibition: 92.5% (active)
[5]; at 100.0 µM
  growth inhibition: 93% (active)
[6]; at 1.2 µM
  growth inhibition: -1%
[6]; at 3.7 µM
  growth inhibition: 2%
[6]; [17]
  growth inhibition: 26%
[6]; at 11.0 µM
  growth inhibition: 16%
[6]; at 33.0 µM
  growth inhibition: 90% (active)
[6]; [18]
  growth inhibition: 26%
[6]; at 50.0 µM
  growth inhibition: 91.7% (active)
[6]; at 100.0 µM
  growth inhibition: 98% (active)
[7]; at 1.2 µM
  growth inhibition: 3%
[7]; at 3.7 µM
  growth inhibition: 7%
[7]; at 11.0 µM
  growth inhibition: 25%
[7]; at 33.0 µM
  growth inhibition: 98% (active)
[7]; at 100.0 µM
  growth inhibition: 98% (active)
[8]; [17]
  growth inhibition: 65%
[8]; [18]
  growth inhibition: 65%
[8]; at 50.0 µM
  growth inhibition: 89.7% (active)
[9]; at 1.2 µM
  growth inhibition: 5%
[9]; at 3.7 µM
  growth inhibition: 11%
[9]; at 11.0 µM
  growth inhibition: 25%
[9]; at 33.0 µM
  growth inhibition: 92% (active)
[9]; at 100.0 µM
  growth inhibition: 98% (active)
[10]; [17]
  growth inhibition: 5%
[10]; [18]
  growth inhibition: 5%
[10]; at 50.0 µM
  growth inhibition: 86.7% (active)
[11]; at 1.2 µM
  growth inhibition: 1%
[11]; at 3.7 µM
  growth inhibition: 1%
[11]; [17]
  growth inhibition: 8%
[11]; at 11.0 µM
  growth inhibition: 2%
[11]; at 33.0 µM
  growth inhibition: 96% (active)
[11]; [18]
  growth inhibition: 8%
[11]; at 50.0 µM
  growth inhibition: 92.8% (active)
[11]; at 100.0 µM
  growth inhibition: 98% (active)
[12]; at 1.2 µM
  growth inhibition: 1%
[12]; at 3.7 µM
  growth inhibition: 3%
[12]; at 11.0 µM
  growth inhibition: 22%
[12]; at 33.0 µM
  growth inhibition: 99% (active)
[12]; at 100.0 µM
  growth inhibition: 98% (active)
[13]; at 1.2 µM
  growth inhibition: -4%
[13]; at 3.7 µM
  growth inhibition: -1%
[13]; at 11.0 µM
  growth inhibition: 13%
[13]; at 33.0 µM
  growth inhibition: 95% (active)
[13]; at 100.0 µM
  growth inhibition: 98% (active)
[14]; [17]
  growth inhibition: 24%
[14]; [18]
  growth inhibition: 24%
[14]; at 50.0 µM
  growth inhibition: 89.8% (active)
[15]; at 1.2 µM
  growth inhibition: 3%
[15]; at 3.7 µM
  growth inhibition: 15%
[15]; at 11.0 µM
  growth inhibition: 42%
[15]; at 33.0 µM
  growth inhibition: 98% (active)
[15]; at 100.0 µM
  growth inhibition: 97% (active)

## O=[N+]([O-])c1cccc2nc3ccccc3c(NCCCN3CCCCC3)c12
[1]; at 1.2 µM
  growth inhibition: 89% (active)
[1]; at 3.7 µM
  growth inhibition: 95% (active)
[1]; at 11.0 µM
  growth inhibition: 96% (active)
[1]; at 33.0 µM
  growth inhibition: 97% (active)
[1]; at 100.0 µM
  growth inhibition: 98% (active)
[2]; at 1.2 µM
  growth inhibition: 3%
[2]; at 3.7 µM
  growth inhibition: 13%
[2]; at 11.0 µM
  growth inhibition: 80% (active)
[2]; at 33.0 µM
  growth inhibition: 96% (active)
[2]; at 100.0 µM
  growth inhibition: 97% (active)
[3]; at 1.2 µM
  growth inhibition: 83% (active)
[3]; at 3.7 µM
  growth inhibition: 96% (active)
[3]; at 11.0 µM
  growth inhibition: 98% (active)
[3]; at 33.0 µM
  growth inhibition: 98% (active)
[3]; at 100.0 µM
  growth inhibition: 99% (active)
[4]; at 1.2 µM
  growth inhibition: 12%
[4]; at 3.7 µM
  growth inhibition: 45%
[4]; at 11.0 µM
  growth inhibition: 94% (active)
[4]; at 33.0 µM
  growth inhibition: 98% (active)
[4]; at 100.0 µM
  growth inhibition: 99% (active)
[5]; at 1.2 µM
  growth inhibition: 71% (active)
[5]; at 3.7 µM
  growth inhibition: 89% (active)
[5]; [17]
  growth inhibition: 89% (active)
[5]; at 11.0 µM
  growth inhibition: 94% (active)
[5]; at 33.0 µM
  growth inhibition: 96% (active)
[5]; [18]
  growth inhibition: 98% (active)
[5]; at 50.0 µM
  growth inhibition: 96.7% (active)
[5]; at 100.0 µM
  growth inhibition: 97% (active)
[6]; at 1.2 µM
  growth inhibition: 73% (active)
[6]; at 3.7 µM
  growth inhibition: 94% (active)
[6]; [17]
  growth inhibition: 97% (active)
[6]; at 11.0 µM
  growth inhibition: 97% (active)
[6]; at 33.0 µM
  growth inhibition: 97% (active)
[6]; [18]
  growth inhibition: 99% (active)
[6]; at 50.0 µM
  growth inhibition: 98.2% (active)
[6]; at 100.0 µM
  growth inhibition: 98% (active)
[7]; at 1.2 µM
  growth inhibition: 98% (active)
[7]; at 3.7 µM
  growth inhibition: 98% (active)
[7]; at 11.0 µM
  growth inhibition: 98% (active)
[7]; at 33.0 µM
  growth inhibition: 99% (active)
[7]; at 100.0 µM
  growth inhibition: 98% (active)
[8]; [17]
  growth inhibition: 92% (active)
[8]; [18]
  growth inhibition: 98% (active)
[8]; at 50.0 µM
  growth inhibition: 97% (active)
[9]; at 1.2 µM
  growth inhibition: -3%
[9]; at 3.7 µM
  growth inhibition: 45%
[9]; at 11.0 µM
  growth inhibition: 89% (active)
[9]; at 33.0 µM
  growth inhibition: 95% (active)
[9]; at 100.0 µM
  growth inhibition: 98% (active)
[10]; [17]
  growth inhibition: 99% (active)
[10]; [18]
  growth inhibition: 99% (active)
[10]; at 50.0 µM
  growth inhibition: 97.5% (active)
[11]; at 1.2 µM
  growth inhibition: -14%
[11]; at 3.7 µM
  growth inhibition: 21%
[11]; [17]
  growth inhibition: 22%
[11]; at 11.0 µM
  growth inhibition: 90% (active)
[11]; at 33.0 µM
  growth inhibition: 97% (active)
[11]; [18]
  growth inhibition: 98% (active)
[11]; at 50.0 µM
  growth inhibition: 96.8% (active)
[11]; at 100.0 µM
  growth inhibition: 98% (active)
[12]; at 1.2 µM
  growth inhibition: 1%
[12]; at 3.7 µM
  growth inhibition: 39%
[12]; at 11.0 µM
  growth inhibition: 89% (active)
[12]; at 33.0 µM
  growth inhibition: 97% (active)
[12]; at 100.0 µM
  growth inhibition: 98% (active)
[13]; at 1.2 µM
  growth inhibition: 10%
[13]; at 3.7 µM
  growth inhibition: 50%
[13]; at 11.0 µM
  growth inhibition: 92% (active)
[13]; at 33.0 µM
  growth inhibition: 97% (active)
[13]; at 100.0 µM
  growth inhibition: 99% (active)
[16]; at 1.2 µM
  growth inhibition: 87% (active)
[16]; at 3.7 µM
  growth inhibition: 93% (active)
[16]; at 11.0 µM
  growth inhibition: 95% (active)
[16]; at 33.0 µM
  growth inhibition: 98% (active)
[16]; at 100.0 µM
  growth inhibition: 98% (active)
[15]; at 1.2 µM
  growth inhibition: 96% (active)
[15]; at 3.7 µM
  growth inhibition: 95% (active)
[15]; at 11.0 µM
  growth inhibition: 97% (active)
[15]; at 33.0 µM
  growth inhibition: 98% (active)
[15]; at 100.0 µM
  growth inhibition: 99% (active)
